The source of these data is PubChem BioAssay (EPA / NIEHS).

Values joined by “and” are separate entries in the source; they are usually repeats but may differ in a detail not shown here. Equal values may be shown once. Results filed as inconclusive are left out. Active and inactive are the calls of the source. How the source made its calls, unless noted: active means hit-call score of the fitted dose curve at least 0.9, where 1 is the maximum; inconclusive means response in the unintended direction; inactive means score below 0.9.

Usually AC50 stands for the midpoint of the concentration-response curve, whichever way the signal moves.

Assay [1] in a line: IUF_NPC4_neurite_length_120hr: Leibniz Research Institute for Environmental Medicine (IUF) 120-hour Neuronal Morphology Assay for Neurite Length (NPC4) (AID 2284302; active means hit-call score of the fitted dose curve at least 0.9, where 1 is the maximum; inactive means score below 0.9). The method in brief: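 Read-out is mean neurite length in µm of TUBB3-positive neurons, skeletonized from high-content fluorescence images after 120 h. Single 0.3 mm primary human neural progenitor spheres differentiated on poly-D-lysine/laminin under continuous compound exposure; DMSO was baseline.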

The nature of assay [2]: IUF_NPC4_neurite_area_120hr: Leibniz Research Institute for Environmental Medicine (IUF) 120-hour Neuronal Morphology Assay for Neurite Area (NPC4) (AID 2284305). The method in brief: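 Neurite area is read out as the mean pixel area, excluding nuclei, of skeletonized TUBB3-positive neurons imaged after 120 h. Primary human neural progenitor spheres differentiated on poly-D-lysine/laminin with compound present from day 0. Activity was referenced to DMSO controls.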

A short description of assay [3]: IUF_NPC2-5_cytotoxicity_72hr: Cytotoxicity Assessment at 72 hours in the Leibniz Research Institute for Environmental Medicine (IUF) Neural Progenitor Cell Migration and Differentiation Assay for Cytotoxicity (NPC2-5) (AID 2284306).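 Further: LDH release into supernatant measured by resorufin fluorescence marking membrane damage.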 A digest of the protocol: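 Membrane integrity loss was scored from fluorescence (RFU) of resorufin generated by LDH in culture supernatant, 72 h after dosing. Differentiating human progenitor spheres received seven serial compound concentrations alongside a solvent control.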

Assay [4] can be described thus: IUF_NPC2-5_cytotoxicity_120hr: Cytotoxicity Assessment at 120 hours in the Leibniz Research Institute for Environmental Medicine (IUF) Neural Progenitor Cell Migration and Differentiation Assay (NPC2-5) (AID 2284307).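 On AC50: LDH released into supernatant as membrane damage marker via resorufin fluorescence.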 The method in brief:
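Membrane-integrity loss measured as LDH activity in medium supernatant via resazurin-to-resorufin fluorescence after 120 h exposure. hNPC spheres from GW 16-19 fetal cortex differentiated on poly-D-lysine/laminin, 37C, medium half-refreshed day 3; seven concentrations, DMSO max 0.1%.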

Assay [5] in a line: IUF_NPC2-5_cell_number_120hr: Cell Number Assessment at 120 hours in the Leibniz Research Institute for Environmental Medicine (IUF) Neural Progenitor Cell Migration and Differentiation Assay (NPC2-5) (AID 2284308; active means hit-call score of the fitted dose curve at least 0.9, where 1 is the maximum; inactive means score below 0.9;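 further: count of Hoechst-stained nuclei in migration zone around plated human neural progenitor spheres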). A digest of the protocol: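 Counting of all Hoechst-stained nuclei in the migration area at 120 h, versus DMSO control. Primary hNPC spheres differentiated on poly-D-lysine/laminin in N2 medium at 37C, dosed from day 0 (7 concentrations, DMSO ≤0.1%), half-refed day 3.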

Assay [6] can be described thus: VALA_TUBHUV_Agonist_CellCount: Viability Assessment in the VALA Sciences human Umbilical Vein Endothelial Tubule Formation (TUBHUV) Agonism Assay (AID 2284309). The method in brief: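 HUVEC co-cultured 1:3 with HDF for 3 days in 10 ng/ml VEGF, then compounds added in VEGF medium for a further 3 days (72 h). Nuclear-stain/CD31 imaging cell count. Positive-direction fit versus 0.1% DMSO vehicle.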

Assay [7] in a line: IUF_NPC2-5_viability_120hr: Viability Assessment at 120 hours in the Leibniz Research Institute for Environmental Medicine (IUF) Neural Progenitor Cell Migration and Differentiation Assay (NPC2-5) (AID 2284312; active means hit-call score of the fitted dose curve at least 0.9, where 1 is the maximum; inactive means score below 0.9). The method in brief: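 Alamar blue resorufin fluorescence read after 5 days of differentiation, with compound present from day 0 and replenished at day 3. Primary hNPC spheres on laminin-coated plates, 37C; seven concentrations plus solvent control, fitted against DMSO.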

Assay [8] can be described thus: VALA_TUBIPS_Antagonist_TubuleLength: VALA Sciences human iPS-derived Endothelial Tubule Formation (TUBIPS) Antagonist Assay (AID 2284313). A digest of the protocol:
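Cells grown 3 days with 10 ng/ml VEGF, then exposed to compounds in VEGF medium for another 3 days. After fixation, nuclear stain and CD31 immunofluorescence imaging gave mean total tubule length against 0.1% DMSO; suramin (100 uM) inhibition control.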

Assay [9] is described as follows: VALA_MIGHUV2_WoundArea: VALA Sciences human Umbilical Vein Endothelial Cell Migration (MIGHUV) Assay, Area of Scratch Wound after Recovery (AID 2284316). A digest of the protocol:
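HUVEC seeded at 9000 cells/well, scratched after 24 h; test chemical added within 30 min, 6-point concentration response in triplicate (0.1% DMSO vehicle). After 24 h wound recovery, cells fixed and Hoechst-stained nuclei in wound area imaged; Cytochalasin D reference control.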

Assay [10] in a line: CCTE_Mundy_HCI_iCellGluta_NOG_NeuriteLength: CCTE's Neurite Outgrowth Assay in iCellGluta cells for Neurite Length, Mundy Lab (AID 2284318). The method in brief: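 Automated high-content imaging of betaIII-tubulin (Alexa Fluor-488) and Hoechst-stained cells gave neurite length, normalized to the DMSO baseline.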
Assay [11] in a line: IUF_NPC5_oligodendrocyte_differentiation_120hr: Leibniz Research Institute for Environmental Medicine (IUF) 120-hour Oligodendrocyte Differentiation Assay (NPC5) (AID 2284304).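 Further: primary human fetal neural progenitor spheres plated to migrate and differentiate.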 A digest of the protocol: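 Oligodendrocyte differentiation scored as O4-positive cells, found by CNN image analysis, as percent of Hoechst-stained nuclei in the migration area. Scoring followed 5 days of exposure of plated hNPC neurospheres differentiating in DMEM/F12 N2 medium at 37C, with compound refreshed at day 3.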

Assay [12] can be described thus: CCTE_Deisenroth_5AR_NBTE_donor: CCTE's 5alpha-reductase NanoBRET Target Engagement Assay […], Deisenroth Lab (AID 2284319; active means hit-call score of the fitted dose curve at least 0.9, where 1 is the maximum; inactive means score below 0.9). Particulars: actives raise or lower the signal. The method in brief:
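HEK293T cells were reverse transfected with an SRD5A2-NanoLuc vector for 20 h, exposed to test chemical (8 points, 10 nM - 29.9 uM) for 3 h, then testosterone tracer for 2 h more. Donor luminescence (460 nm) was read; bidirectional fit versus DMSO.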
For orientation: Bioluminescence resonance energy transfer reports proximity on the nanometre scale.

Assay [13] in a line: CCTE_Deisenroth_5AR_NBTE_acceptor: CCTE's 5alpha-reductase NanoBRET Target Engagement Assay - Autofluorescence Screen, Deisenroth Lab (AID 2284321; active means hit-call score of the fitted dose curve at least 0.9, where 1 is the maximum; inactive means score below 0.9;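 further: compound fluorescence in the acceptor channel under 460 nm excitation flags autofluorescence artifacts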). Particulars: actives raise or lower the signal. The method in brief:
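Acceptor-channel fluorescence flags artifacts, with excitation fixed at 460 nm. Nominal 100 uM chemical samples were read in triplicate runs, and signal changes were fitted in both directions relative to DMSO.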

The test system of the next assay is SRD5A2 (gene 6716). Description: CCTE_Deisenroth_5AR_NBTE_ratio: CCTE's 5alpha-reductase NanoBRET Target Engagement Assay - Ratio, Deisenroth Lab (AID 2284322; active means hit-call score of the fitted dose curve at least 0.9, where 1 is the maximum; inactive means score below 0.9). Particulars: actives raise or lower the signal. The method in brief: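 HEK293T transiently expressing SRD5A2-NanoLuc; cells exposed to chemical (8-point, 10 nM - 29.9 uM) for 5 h total, testosterone tracer added for final 2 h. NanoBRET acceptor/donor ratio (650/460 nm), bidirectional fit vs DMSO.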

A short description of assay [14]: VALA_MIGHUV1_ScratchOnly_CellCount: Viability Assessment in the VALA Sciences human Umbilical Vein Endothelial Cell Migration (MIGHUV) Assay, Scratch Wound Inhibited Recovery (AID 2284327). A digest of the protocol: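 HUVEC scratched after 24 h culture, chemical added within 30 min at 6 concentrations in triplicate (0.1% DMSO vehicle). After 24 h recovery, fixed cells were counted by Hoechst nuclear imaging in the wound area.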

For the next assay, the system named is IYD (gene 389434). Put plainly: CCTE_GLTED_hIYD: CCTE's human Iodotyrosine Deiodinase (xIYD) Inhibition Assay, Great Lakes Toxicology and Ecology Division (GLTED) Lab (AID 2284317).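 Further: cell-free human IYD enzyme made in baculovirus insect cells; iodide freed from monoiodotyrosine measured by cerium arsenite color change at 420 nm.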 The method in brief:
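hIYD: baculovirus-expressed human IYD deiodinated monoiodotyrosine for 3 h with test chemical; free iodide was measured by Sandell-Kolthoff absorbance at 420 nm and normalized to MNT and DMSO/NaOH controls.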

Assay [15] can be described thus: VALA_MIGHUV2_Bcatenin: VALA Sciences human Umbilical Vein Endothelial Cell Migration (MIGHUV) Assay, Nuclear Translocation of beta-Catenin after Recovery (AID 2284315). A digest of the protocol:
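HUVEC (4000 cells/well) scratch-wounded, dosed within 30 min over 6 concentrations in triplicate, recovered 24 h. After fixation, Hoechst and anti-beta-catenin immunofluorescence imaged for nuclear CTNB. Gain of signal versus 0.1% DMSO.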

`CC1=NNC(=O)N(/N=C/c2cccnc2)C1`: the call in assay [1], in [2], in assay [3], in [4], in [5] and in assay [6] was inactive. Also, the outcome in [7], in [8], in assay [9] and in assay [10] was inactive.

Turning to `CN(C)[C@@H]1C(=O)C(C(N)=O)=C(O)[C@@]2(O)C(=O)C3=C(O)c4c(O)cccc4[C@@](C)(O)[C@H]3[C@H](O)[C@@H]12`, the compound was classed as inactive in assay [1], in [11], in assay [3], in [6], in assay [7] and in [12]. For the same compound, the compound was classed as inactive (in assay [13]; in the assay on SRD5A2 (gene 6716); in [14]). For the same compound, the AC50 was 25.8 µM (active) in assay [4], 72.5 µM (active) in assay [5], 50 µM (active) in assay [9] and 24.6 µM (active) in [10].

Regarding `CCOP(=O)(NC(C)C)Oc1ccc(SC)c(C)c1` (stereo unspecified), the call in [1], in assay [2], in assay [3], in assay [4], in assay [5] and in assay [7] was inactive. Moreover, the call in assay [10] was inactive. The AC50 in assay [11] was 10.2 µM (active).

Turning to `C[Si](Cn1cncn1)(c1ccc(F)cc1)c1ccc(F)cc1`, the call (in assay [12]; in assay [13]; in the assay with SRD5A2 (gene 6716)) was inactive.

Regarding `CC(=NC#N)N(C)Cc1ccc(Cl)nc1`, the call in assay [1], in [2], in [3], in assay [4], in [5] and in assay [7] was inactive.

As for `CCCOCC(=Nc1ccc(Cl)cc1C(F)(F)F)n1ccnc1`, in the assay with IYD (gene 389434), the compound was called inactive.

In the case of `CCOP(=S)(OCC)SCCSCC`, the outcome in [1], in [2], in [3], in assay [4], in assay [5] and in assay [7] was inactive.

In the case of `C=C(C)[C@H]1Cc2c(ccc3c2O[C@@H]2COc4cc(OC)c(OC)cc4[C@@H]2C3=O)O1`, the AC50 in assay [1] is 224 nM (active) and 10 nM (active); in [2], 220 nM (active) and 15.5 nM (active); in [5] it was 0.00141 µM (active); in [7] it was 267 nM (active) and 1.57 nM (active); in assay [10], 0.121 µM (active); in the assay with SRD5A2 (gene 6716) it was 30.6 µM (active). The compound was classed as inactive in assay [3], in assay [4], in assay [12] and in assay [13].

In the case of `CCCCSP(=O)(SCCCC)SCCCC`, the outcome in assay [1], in assay [11], in assay [2], in assay [3], in assay [4] and in [5] was inactive. For the same compound, the compound was classed as inactive (in assay [7]; in the assay with IYD (gene 389434); in assay [10]).

Turning to `C[N+]1(C)CCCCC1`, the result in assay [1], in [11], in assay [2], in assay [3], in assay [5] and in [7] was inactive. Further, the AC50 in [4] was 0.0969 µM (active).

For the compound `S=C1NCCN1`, the compound was called inactive in assay [1], in assay [11], in assay [2], in assay [3], in [4] and in assay [5]. For the same compound, the outcome in assay [7], in assay [8], in assay [15], in assay [9] and in [10] was inactive.

For `CCOP(=O)(OCC)Oc1cc(C)nc(C(C)C)n1`, the outcome in [1], in assay [11], in assay [2], in assay [3], in assay [4] and in assay [5] was inactive. Besides, the compound was called inactive (in assay [7]; in the assay with IYD (gene 389434); in assay [10]).

As for `N#CSCSC#N`, the call in assay [12] and in [13] was inactive. For the same compound, the AC50 in the assay with SRD5A2 (gene 6716) was 19.5 µM (active).

As to `COP(=O)(OC)OC(Br)C(Cl)(Cl)Br` (stereo unspecified), the AC50 in assay [1] was 23.5 µM (active); in assay [2], 27 µM (active); in assay [4], 70.1 µM (active); in assay [5], 25.7 µM (active); in [10], 13.5 µM (active). The compound was classed as inactive (in [3]; in assay [7]; in [12]; in assay [13]; in the assay with SRD5A2 (gene 6716)).
